From PubChem BioAssay AID1159580 (chemical genetic matrix, 2015)
Where “and” joins values, the source holds several entries; their conditions need not be identical. Equal values may be shown once. About 2,000 (36%) of roughly 5,500 compounds were called active. Not shown: some 18% with an inconclusive outcome. Rule as the data show it: active = normalized growth mostly below about 0.91 (no sharp cut-off); inconclusive = no clear call, values can overlap the other calls; inactive = mostly above about 0.92. The list shows a part of the results.

Assay: chemical genetic growth profiling, strain panel (AID 1159580);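 also: tested at 20 µM; growth read once vehicle control cultures reached saturation at 30 °C; 1 = growth at the plate median or of vehicle wells; lower values mean less growth of the strain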
Conditions: S. cerevisiae deletion strains, growth OD

Measured: normalized growth

CC(=O)OC1CCC23C(=O)OC45CCC(C6=CC(=O)OC6)C4(C)CCC2C5CCC3(O)C1 (centres undefined)
inactive: locus YAL021C, strain ccr4, stronger effect = lower value 1 | locus YAL026C, strain drs2, stronger effect = lower value 0.979 | locus YAL030W, strain snc1, stronger effect = lower value 0.996 | locus YBL061C, strain skt5, stronger effect = lower value 0.975 | locus YBR009C, strain hhf1, stronger effect = lower value 0.998 | locus YBR021W, strain FUR4, stronger effect = lower value 1 | locus YBR023C, strain chs3, stronger effect = lower value 0.991 | locus YBR171W, strain sec66, stronger effect = lower value 0.953 | locus YBR229C, strain ROT2, stronger effect = lower value 1.01 | locus YBR231C, strain swc5, stronger effect = lower value 0.987 | locus YBR279W, strain paf1, stronger effect = lower value 1.01 | locus YCL011C, strain gbp2, stronger effect = lower value 1 | locus YCL016C, strain dcc1, stronger effect = lower value 1.04 | locus YCL029C, strain bik1, stronger effect = lower value 1.02 | locus YCL061C, strain MRC1, stronger effect = lower value 0.997 | locus YCL069W, strain vba3, stronger effect = lower value 0.979 | locus YCR088W, strain abp1, stronger effect = lower value 0.986 | locus YDL005C, strain med2, stronger effect = lower value 0.98 | locus YDL035C, strain GPR1, stronger effect = lower value 1.05 | locus YDL040C, strain nat1, stronger effect = lower value 0.99 | locus YDL074C, strain BRE1, stronger effect = lower value 1.1 | locus YDL101C, strain DUN1, stronger effect = lower value 1.01 | locus YDL185W, strain tfp1, stronger effect = lower value 0.992 | locus YDL192W, strain arf1, stronger effect = lower value 1.03 | locus YDR001C, strain nth1, stronger effect = lower value 0.991 | locus YDR069C, strain doa4, stronger effect = lower value 0.963 | locus YDR101C, strain arx1, stronger effect = lower value 1 | locus YDR137W, strain rgp1, stronger effect = lower value 1.03 | locus YDR159W, strain sac3, stronger effect = lower value 0.961 | locus YDR162C, strain NBP2, stronger effect = lower value 1.03 | locus YDR195W, strain ref2 0.943 | locus YDR297W, strain sur2, stronger effect = lower value 0.987 | locus YDR318W, strain mcm21, stronger effect = lower value 1.02 | locus YDR334W, strain swr1, stronger effect = lower value 0.959 | locus YDR335W, strain msn5, stronger effect = lower value 0.992 | locus YDR388W, stronger effect = lower value 0.998 | locus YDR392W, strain spt3, stronger effect = lower value 0.962 | locus YDR502C, strain sam2, stronger effect = lower value 1.02 | locus YEL003W, strain gim4, stronger effect = lower value 0.988 | locus YEL037C, strain rad23, stronger effect = lower value 0.97 | locus YEL061C, strain CIN8 (second series), stronger effect = lower value 0.981 | locus YER015W, strain faa2, stronger effect = lower value 0.977 | locus YER016W, strain bim1, stronger effect = lower value 0.994 | locus YER110C, stronger effect = lower value 0.997 | locus YER111C, strain swi4, stronger effect = lower value 0.95 | locus YER155C, strain BEM2 (second series), stronger effect = lower value 0.968 | locus YER155C, strain BEM2, stronger effect = lower value 1 | locus YER167W, strain BCK2, stronger effect = lower value 1.01 | locus YFR010W, strain ubp6, stronger effect = lower value 0.959 | locus YGL078C, strain dbp3, stronger effect = lower value 1 | locus YGL086W, strain mad1, stronger effect = lower value 1 | locus YGL167C, strain pmr1, stronger effect = lower value 0.978 | locus YGL173C, strain kem1, stronger effect = lower value 0.972 | locus YGL227W, strain vid30, stronger effect = lower value 0.994 | locus YGL240W, strain doc1, stronger effect = lower value 0.973 | locus YGL248W, strain PDE1, stronger effect = lower value 1.06 | locus YGL253W, strain hxk2, stronger effect = lower value 0.98 | locus YGR135W, strain pre9, stronger effect = lower value 0.997 | locus YGR252W, strain gcn5, stronger effect = lower value 1 | locus YHR013C, strain ard1, stronger effect = lower value 0.994 | locus YHR027C, strain rpn1, stronger effect = lower value 0.971 | locus YHR030C, strain SLT2, stronger effect = lower value 1.02 and 0.956 | locus YHR079C, strain IRE1 (second series), stronger effect = lower value 0.994 | locus YHR079C, strain IRE1, stronger effect = lower value 0.984 | locus YHR094C, strain hxt1, stronger effect = lower value 1 | locus YHR129C, strain ARP1, stronger effect = lower value 1.02 | locus YHR142W, strain chs7, stronger effect = lower value 1.02 | locus YHR200W, strain rpn10, stronger effect = lower value 1.01 | locus YIL066C, strain RNR3, stronger effect = lower value 1.03 | locus YIL073C, strain SPO22, stronger effect = lower value 1.11 | locus YIL125W, strain kgd1, stronger effect = lower value 1.02 | locus YIR030C, strain dcg1, stronger effect = lower value 1 | locus YJL092W, strain hpr5, stronger effect = lower value 0.971 | locus YJL095W, strain BCK1 (second series), stronger effect = lower value 0.96 | locus YJL095W, strain BCK1, stronger effect = lower value 1.08 and 0.965 | locus YJL115W, strain asf1, stronger effect = lower value 0.979 | locus YJL129C, strain trk1, stronger effect = lower value 0.973 | locus YJL134W, strain LCB3, stronger effect = lower value 1.01 | locus YJL154C, strain vps35, stronger effect = lower value 0.988 | locus YJL164C, strain tpk1, stronger effect = lower value 1.04 | locus YJL166W, strain qcr8, stronger effect = lower value 0.977 | locus YJL168C, strain set2, stronger effect = lower value 1.01 | locus YJL187C, strain SWE1 (second series), stronger effect = lower value 1.02 | locus YJR043C, strain POL32, stronger effect = lower value 1.05 | locus YJR066W, strain TOR1, stronger effect = lower value 0.883 | locus YKL009W, strain mrt4, stronger effect = lower value 1.02 | locus YKL068W, stronger effect = lower value 1.01 | locus YKL085W, strain MDH1 (second series), stronger effect = lower value 1 | locus YKL085W, strain MDH1, stronger effect = lower value 1 | locus YKL160W, strain elf1, stronger effect = lower value 1.06 | locus YKR001C, strain vps1, stronger effect = lower value 1.02 | locus YKR026C, strain gcn3, stronger effect = lower value 0.976 | locus YKR091W, strain srl3, stronger effect = lower value 0.994 | locus YLL001W, strain dnm1, stronger effect = lower value 1.01 | locus YLL026W, stronger effect = lower value 0.996 | locus YLL041C, strain sdh2, stronger effect = lower value 0.966 | locus YLR027C, strain aat2, stronger effect = lower value 0.988 | locus YLR039C, strain RIC1, stronger effect = lower value 1.23 | locus YLR058C, strain SHM2, stronger effect = lower value 1.02 | locus YLR102C, strain apc9, stronger effect = lower value 0.994 | locus YLR113W, strain HOG1, stronger effect = lower value 1.01 | locus YLR221C, strain rsa3, stronger effect = lower value 0.981 | locus YLR258W, strain gsy2, stronger effect = lower value 1 | locus YLR262C, strain YPT6 (second series), stronger effect = lower value 1.01 | locus YLR268W, strain sec22, stronger effect = lower value 1.02 | locus YLR320W, strain mms22, stronger effect = lower value 0.988 | locus YLR342W, strain FKS1 (second series), stronger effect = lower value 1.06 | locus YLR342W, strain FKS1, stronger effect = lower value 0.995 | locus YLR357W, strain rsc2, stronger effect = lower value 0.973 | locus YLR370C, strain arc18, stronger effect = lower value 0.986 | locus YLR371W, strain rom2, stronger effect = lower value 1.02 | locus YLR384C, strain iki3, stronger effect = lower value 0.997 | locus YLR418C, strain cdc73, stronger effect = lower value 1.06 | locus YML016C, strain PPZ1, stronger effect = lower value 1.01 | locus YML032C, strain rad52, stronger effect = lower value 1.01 | locus YML120C, strain ndi1, stronger effect = lower value 1.01 | locus YML124C, strain tub3, stronger effect = lower value 1.01 | locus YMR058W, strain fet3, stronger effect = lower value 0.988 | locus YMR078C, strain ctf18, stronger effect = lower value 1.01 | locus YMR125W, strain sto1, stronger effect = lower value 0.992 | locus YMR129W, stronger effect = lower value 0.986 | locus YMR205C, strain PFK2, stronger effect = lower value 1.01 | locus YMR223W, strain ubp8, stronger effect = lower value 1 | locus YMR231W, strain pep5, stronger effect = lower value 0.97 | locus YMR263W, strain SAP30, stronger effect = lower value 1.01 | locus YMR307W, strain GAS1, stronger effect = lower value 1.16 | locus YNL067W, strain RPL9B, stronger effect = lower value 0.999 | locus YNL071W, strain lat1, stronger effect = lower value 0.994 | locus YNL183C, strain NPR1, stronger effect = lower value 0.922 | locus YNL209W, strain ssb2, stronger effect = lower value 0.996 | locus YNL233W, strain BNI4, stronger effect = lower value 1.05 | locus YNL248C, strain rpa49, stronger effect = lower value 0.989 | locus YNL250W, strain rad50, stronger effect = lower value 1.03 | locus YNL271C, strain bni1, stronger effect = lower value 1.02 | locus YNL298W, strain CLA4, stronger effect = lower value 1.01 | locus YNL307C, strain MCK1, stronger effect = lower value 1.02 | locus YNL322C, strain KRE1 (second series), stronger effect = lower value 0.987 | locus YNR049C, strain mso1, stronger effect = lower value 0.967 | locus YNR052C, strain pop2, stronger effect = lower value 0.996 | locus YOL006C, strain TOP1, stronger effect = lower value 1.28 | locus YOL012C, strain htz1 0.952 | locus YOL147C, strain pex11, stronger effect = lower value 1.02 | locus YOR001W, strain rrp6, stronger effect = lower value 0.929 | locus YOR061W, strain CKA2, stronger effect = lower value 1.02 | locus YOR069W, strain VPS5, stronger effect = lower value 1 | locus YOR070C, strain gyp1, stronger effect = lower value 0.982 | locus YOR080W, strain dia2, stronger effect = lower value 0.98 | locus YOR083W, strain WHI5, stronger effect = lower value 1.06 | locus YOR106W, strain vam3, stronger effect = lower value 1.05 | locus YOR136W, strain idh2, stronger effect = lower value 0.997 | locus YOR144C, strain elg1, stronger effect = lower value 1 | locus YOR184W, strain ser1, stronger effect = lower value 1.02 | locus YOR231W, strain MKK1, stronger effect = lower value 0.976 | locus YOR265W, strain rbl2, stronger effect = lower value 0.996 | locus YOR270C, strain vph1, stronger effect = lower value 1 | locus YOR290C, strain snf2, stronger effect = lower value 1.02 | locus YOR316C, strain cot1, stronger effect = lower value 1.02 | locus YPL051W, strain arl3, stronger effect = lower value 0.967 | locus YPL055C, strain LGE1, stronger effect = lower value 1.09 | locus YPL078C, strain atp4, stronger effect = lower value 1.06 | locus YPL106C, strain sse1, stronger effect = lower value 1 | locus YPL240C, strain hsp82, stronger effect = lower value 0.979 | locus YPL241C, strain CIN2, stronger effect = lower value 1.02 | locus YPL256C, strain CLN2, stronger effect = lower value 0.975 | locus YPR119W, strain clb2, stronger effect = lower value 0.999 | locus YPR141C, strain kar3, stronger effect = lower value 0.997 | locus YPR163C, strain tif3, stronger effect = lower value 1.01 | locus YPR167C, strain met16, stronger effect = lower value 1.02 | strain wtn01, stronger effect = lower value 1
